Source: PubChem BioAssay (NCI)
The panel holds about 79,000 compounds, 15% with a hit somewhere; the sample as a whole holds those more often. Values without a mark were called inactive. Active and inactive are the calls of the source. Cut-off read from the data, not from the text of the source: active = growth inhibition above about 70%; inactive = the rest.

What was measured:
[1] = NCI Yeast Anticancer Drug Screen. Data for the rad50 strain (AID 155);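 note: 0% = growth of vehicle-only cultures of the same strain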; conditions: S. cerevisiae rad50 strain growth inhibition; at 50.0 µM; active compounds read high
In short: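 Compounds were tested on a yeast strain with an engineered DNA damage repair alteration; the reported value is growth inhibition normalised to vehicle treatment.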

[2] = NCI Yeast Anticancer Drug Screen. Data for the mec2-1 strain (AID 157); conditions: S. cerevisiae mec2-1 strain, at 50.0 µM, active compounds read high
In short: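 Vehicle-treated cultures served as reference for growth inhibition of compound-exposed mec2-1 yeast.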

[3] = NCI Yeast Anticancer Drug Screen. Data for the sgs1 mgt1 strain (AID 161);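 note: 0% = growth of cultures given vehicle only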; conditions: S. cerevisiae sgs1 mgt1 strain, at 50.0 µM, active compounds read high
In short: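 Mutant yeast exposed to compound; growth scored against vehicle-only wells.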

[4] = NCI Yeast Anticancer Drug Screen. Data for the cln2 rad14 strain (AID 165);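 note: 0% = growth equal to vehicle treated cultures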; conditions: S. cerevisiae cln2 rad14 strain, at 50.0 µM, active compounds read high
In short: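 Each compound was tested on cln2 rad14 yeast. Inhibition of growth was calculated against vehicle-exposed controls.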

[5] = NCI Yeast Anticancer Drug Screen. Data for the bub3 strain (AID 167); conditions: S. cerevisiae bub3 mutant strain, at 50.0 µM, active compounds read high
In short: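 Growth of a checkpoint-deficient yeast mutant is measured after compound exposure. Values represent inhibition relative to vehicle.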

[6] = NCI Yeast Anticancer Drug Screen. Data for the mlh1 rad18 strain (AID 175); conditions: S. cerevisiae mlh1 rad18 strain growth inhibition; at 50.0 µM; active compounds read high
In short: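 Vehicle-treated cultures served as the reference for growth inhibition in a yeast strain carrying DNA damage repair alterations exposed to each compound.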

O=S(=O)(O)Cc1cccc2ccccc12
growth inhibition [1]: 38%
growth inhibition [2]: 6.7%
growth inhibition [3]: 11.8%
growth inhibition [4]: -17.6%
growth inhibition [5]: -2.65%
growth inhibition [6]: 22.6%

CCOCCN(CCOCC)c1ncnc2[nH]ncc12
growth inhibition [1]: 9.15%
growth inhibition [2]: 5.15%
growth inhibition [3]: 9.95%
growth inhibition [4]: -25.2%
growth inhibition [5]: 21.6%
growth inhibition [6]: 10.6%

CCc1cccc(CC)c1NC(=S)NN
growth inhibition [1]: 17.4%
growth inhibition [2]: 15.3%
growth inhibition [3]: 41.9%
growth inhibition [4]: -6%
growth inhibition [5]: 24.2%
growth inhibition [6]: 5.55%

CCCS(=O)(=O)CCC(=O)c1ccccc1
growth inhibition [1]: -4%
growth inhibition [2]: -7.9%
growth inhibition [3]: -9%
growth inhibition [4]: -13.8%
growth inhibition [5]: 0.85%
growth inhibition [6]: 2.7%

Cc1nc2ccccc2o1
growth inhibition [1]: 19.9%
growth inhibition [2]: 39.5%
growth inhibition [3]: 13.1%
growth inhibition [4]: 14.9%
growth inhibition [5]: -1.6%
growth inhibition [6]: -10.4%

Cc1cc(/C=N/NC(=O)c2ccccc2NC(=O)c2ccccc2Cl)ccc1O
growth inhibition [1]: 20.6%
growth inhibition [2]: 9.8%
growth inhibition [3]: 39.2%
growth inhibition [4]: 11.9%
growth inhibition [5]: 9.1%
growth inhibition [6]: 34.8%

Cc1cc(Br)ncc1[N+](=O)[O-]
growth inhibition [1]: -12.8%
growth inhibition [2]: 3.3%
growth inhibition [3]: -1.25%
growth inhibition [4]: -6%
growth inhibition [5]: -3.7%
growth inhibition [6]: -7.6%

NC(CCCNCc1ccccc1)C(=O)O (centres undefined)
growth inhibition [1]: 31.9%
growth inhibition [2]: 6.85%
growth inhibition [3]: 1.65%
growth inhibition [4]: 12.3%
growth inhibition [5]: 36.9%
growth inhibition [6]: 16.3%

Cc1cc2c(=O)c3ccc(Cl)cc3[nH]c2c(C(N)=O)c1C
growth inhibition [1]: 22.2%
growth inhibition [2]: 7.4%
growth inhibition [3]: 14.5%
growth inhibition [4]: 26.3%
growth inhibition [5]: 6.6%
growth inhibition [6]: 13.3%

C[C@@H]1CC[C@@H](C)[C@](C)(CCc2ccoc2)C/C=C\C=C/1C(=O)O
growth inhibition [1]: 85.2% (active)
growth inhibition [2]: 85.8% (active)
growth inhibition [3]: 73.8% (active)
growth inhibition [4]: 84.7% (active)
growth inhibition [5]: 68.8%
growth inhibition [6]: 78.2% (active)

FC(F)(F)C(Cl)=C(Cl)Cl
growth inhibition [1]: -1.8%
growth inhibition [2]: -38.5%
growth inhibition [3]: 14.5%
growth inhibition [4]: 20.1%
growth inhibition [5]: -13.7%
growth inhibition [6]: -1.75%

COc1ccc(CN2CCCN(Cc3ccc(OC)cc3OC)C2c2ccccc2)c(OC)c1
growth inhibition [1]: 19.6%
growth inhibition [2]: 6.9%
growth inhibition [3]: 8.05%
growth inhibition [4]: 17.9%
growth inhibition [5]: -4.6%
growth inhibition [6]: 14.8%

COc1ccc(C(C#N)N2CCCCC2)cc1 (centres undefined)
growth inhibition [1]: 21.6%
growth inhibition [2]: -6.25%
growth inhibition [3]: -13.5%
growth inhibition [4]: 22.1%
growth inhibition [5]: 7.05%
growth inhibition [6]: 0.4%

CS(=O)(=O)C1CCCCC1SC#N (centres undefined)
growth inhibition [1]: -5.1%
growth inhibition [2]: -16.7%
growth inhibition [3]: -14.5%
growth inhibition [4]: -19%
growth inhibition [5]: 4.1%
growth inhibition [6]: 3.45%

NC(CC1=CS(=O)(=O)c2ccc(Cl)cc21)C(=O)O (centres undefined)
growth inhibition [1]: 18.4%
growth inhibition [2]: 19.3%
growth inhibition [3]: 4.45%
growth inhibition [4]: -16.2%
growth inhibition [5]: 23.8%
growth inhibition [6]: 23.9%

COc1cc(/C=C/C(=O)NCCc2c[nH]c3ccc(O)cc23)ccc1O
growth inhibition [1]: -9.25%
growth inhibition [2]: -0.75%
growth inhibition [3]: 9.3%
growth inhibition [4]: 11.8%
growth inhibition [5]: 3.15%
growth inhibition [6]: 6.75%

Cc1ccc(S(=O)(=O)NN=C2CCS(=O)CC2)cc1 (centres undefined)
growth inhibition [1]: -19.6%
growth inhibition [2]: 10.7%
growth inhibition [3]: 7.6%
growth inhibition [4]: -32.4%
growth inhibition [5]: -10.5%
growth inhibition [6]: -28.5%

Cc1c(Br)cc(Br)c(O)c1Br
growth inhibition [1]: 37.3%
growth inhibition [2]: 26.9%
growth inhibition [3]: 23.7%
growth inhibition [4]: -29.4%
growth inhibition [5]: 9.1%
growth inhibition [6]: 31.1%

Cc1cccc(NC(=O)/C=C/c2ccccc2)n1
growth inhibition [1]: 6.15%
growth inhibition [2]: -26.5%
growth inhibition [3]: -4.3%
growth inhibition [4]: -81.3%
growth inhibition [5]: 9.15%
growth inhibition [6]: -22.4%

O=c1[nH][nH]c(=O)c2c1ncn2Cc1ccccc1
growth inhibition [1]: 34.9%
growth inhibition [2]: -17%
growth inhibition [3]: 1.7%
growth inhibition [4]: -49.5%
growth inhibition [5]: -14.9%
growth inhibition [6]: -25.5%

C/C(=N\N=Nc1ccc(N(C)C)cc1)c1ccccc1
growth inhibition [1]: 1.6%
growth inhibition [2]: -3.3%
growth inhibition [3]: -5.25%
growth inhibition [4]: 15.9%
growth inhibition [5]: 29.2%
growth inhibition [6]: 9.1%

COC/C=C\COC
growth inhibition [1]: 3.45%
growth inhibition [2]: 5%
growth inhibition [3]: 17.6%
growth inhibition [4]: -2.15%
growth inhibition [5]: -6.3%
growth inhibition [6]: 22.1%

CCOC(=O)c1cc2nc(NC(=O)c3ccccc3)sc2n1C
growth inhibition [1]: 4.85%
growth inhibition [2]: 8.3%
growth inhibition [3]: 7.3%
growth inhibition [4]: 10.3%
growth inhibition [5]: 6.4%
growth inhibition [6]: 16.8%

O=C(NCc1ccccc1)c1cc(Cl)ccc1O
growth inhibition [1]: -20.3%
growth inhibition [2]: -7.1%
growth inhibition [3]: -7.65%
growth inhibition [4]: -37.4%
growth inhibition [5]: 0.95%
growth inhibition [6]: 5.35%

O=C(CCc1ccc(O)cc1)c1c(O)cc(O)cc1O
growth inhibition [1]: -5.3%
growth inhibition [2]: -29.9%
growth inhibition [3]: -11.3%
growth inhibition [4]: 12.9%
growth inhibition [5]: -11.2%
growth inhibition [6]: -9.05%

O=c1cc(-c2ccccc2)[nH]c2ccc(N3CCOCC3)cc12
growth inhibition [1]: -37.7%
growth inhibition [2]: 0.25%
growth inhibition [3]: -41.6%
growth inhibition [4]: -18.9%
growth inhibition [5]: -15.8%
growth inhibition [6]: -31.4%

Nc1nc(N)nc(Cc2ccccc2)n1
growth inhibition [1]: -24.4%
growth inhibition [2]: -3.45%
growth inhibition [3]: -17.9%
growth inhibition [4]: -58.4%
growth inhibition [5]: -15%
growth inhibition [6]: -57.9%

O=C(NCCc1ccccc1Br)c1ccccc1
growth inhibition [1]: 8.25%
growth inhibition [2]: -26.6%
growth inhibition [3]: -5.95%
growth inhibition [4]: 18.8%
growth inhibition [5]: 28.7%
growth inhibition [6]: -6.35%

CCCCCOC(=O)c1cc2ccccc2cc1O
growth inhibition [1]: -3%
growth inhibition [2]: -8.05%
growth inhibition [3]: -8.95%
growth inhibition [4]: -39.6%
growth inhibition [5]: 30.1%
growth inhibition [6]: -7.8%

O=C(COc1ccc(Cl)cc1)Nc1cccc([N+](=O)[O-])c1
growth inhibition [1]: 2.55%
growth inhibition [2]: 17.1%
growth inhibition [3]: 2.45%
growth inhibition [4]: -5.7%
growth inhibition [5]: 18.9%
growth inhibition [6]: 6.7%

c1ccc(COC(c2ccccc2)(c2ccccc2)c2ccccc2)cc1
growth inhibition [1]: -0.45%
growth inhibition [2]: -2.2%
growth inhibition [3]: 10.4%
growth inhibition [4]: -8.55%
growth inhibition [5]: -0.85%
growth inhibition [6]: 27.9%

CCOC(=O)CCCCCC(=O)OCC
growth inhibition [1]: 4%
growth inhibition [2]: 0.25%
growth inhibition [3]: -2.7%
growth inhibition [4]: 4.1%
growth inhibition [5]: 12.8%
growth inhibition [6]: 1.8%

O=C(O)c1ccccc1CC(Cc1ccc2c(c1)CCC2)C(=O)O (centres undefined)
growth inhibition [1]: -7.55%
growth inhibition [2]: -2.25%
growth inhibition [3]: -37%
growth inhibition [4]: -5.15%
growth inhibition [5]: -17.6%
growth inhibition [6]: -6%

CC(O)CC(C)(C)O (centres undefined)
growth inhibition [1]: 28.1%
growth inhibition [2]: 13.1%
growth inhibition [3]: 8.55%
growth inhibition [4]: 9.9%
growth inhibition [5]: 15.3%
growth inhibition [6]: 4.2%

CC1=C(C(=O)NCc2ccccc2)C(c2ccco2)C(C(=O)NCc2ccccc2)=C(C)N1
growth inhibition [1]: -34.5%
growth inhibition [2]: -20.4%
growth inhibition [3]: -37.5%
growth inhibition [4]: -13.3%
growth inhibition [5]: -9.9%
growth inhibition [6]: -21.8%

CN1CCC(C)(c2ccccc2)C(=O)C1 (centres undefined)
growth inhibition [1]: 2%
growth inhibition [2]: 3.85%
growth inhibition [3]: 11%
growth inhibition [4]: -28.6%
growth inhibition [5]: -10.3%
growth inhibition [6]: 12.7%

COc1ccc(C2CC(=O)C(C(=O)OC3CCCCC3)C2c2ccc(OC)cc2)cc1 (centres undefined)
growth inhibition [1]: 13.9%
growth inhibition [2]: 16.2%
growth inhibition [3]: 15.8%
growth inhibition [4]: 28.1%
growth inhibition [5]: -3.25%
growth inhibition [6]: 19.5%

CCC1(CC)SCC(C)(O)NC1=O (centres undefined)
growth inhibition [1]: 1.95%
growth inhibition [2]: -12.5%
growth inhibition [3]: -7.15%
growth inhibition [4]: -35.4%
growth inhibition [5]: -10.6%
growth inhibition [6]: -4.75%

CC1CN(Cc2ccccc2)CCC1N1CCCC1 (centres undefined)
growth inhibition [1]: 24.8%
growth inhibition [2]: 11.8%
growth inhibition [3]: 27.6%
growth inhibition [4]: 29.4%
growth inhibition [5]: 23.2%
growth inhibition [6]: 21.4%
